Test results as given in the supplement of paper PMC10849652.
Of roughly 8,800 targets only a part is listed; those with a hit were picked by preference. About 0.5% of all pairs of compound and target were hits. Values without a mark were called inactive.

Assays:
Test in all cases: log2 fold change, soluble protein after heating vs DMSO (PISA); higher = thermal stabilisation; K562 lysate, 10 uM; active = over 0.2 and 3.5 SD of the protein, either way, in both replicates (recomputed)
[1] = compound: NCC(=O)Nc1ccc(-n2nc(C(F)(F)F)cc2-c2ccc3c(ccc4ccccc43)c2)cc1
Procedure, shortened: (§1)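 Values give the log-two fold change in thermal stability against solvent controls, from duplicates. Crude K562 extract at 1 mg/mL protein, made by dounce homogenisation in PBS pH 7.4 with 1 mM MgCl2, was treated with 10 μM compound for 30 min. After 3 min heating across 48°C-58°C, aliquots were pooled, adjusted to 0.5% NP-40 at 4°C and centrifuged at 21,000xg for 90 min. The supernatant was measured by TMTpro 16plex LC-MS/MS with channel sums equalised.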

[2] = compound: O=C(CCCCCCC(=O)Nc1ccccc1)NO [vorinostat]
Procedure, shortened: as §1

[3] = compound: O=C(O)c1ccc2c(c1)nc(Nc1cccc(Cl)c1)c1ccncc12 [silmitasertib]
Procedure, shortened: as §1

[4] = compound: O=C1NC(=O)C(c2cnc3ccccn23)=C1c1cn2c3c(cc(F)cc13)CN(C(=O)N1CCCCC1)CC2
Procedure, shortened: as §1

[5] = compound: c1cn2cc(-c3ccc4cn[nH]c4c3)nc(Nc3ccc(N4CCOCC4)cc3)c2n1 [entospletinib]
Procedure, shortened: as §1

Sequence of UniProt Q9H079 (Q9H079 whole entry, looked up): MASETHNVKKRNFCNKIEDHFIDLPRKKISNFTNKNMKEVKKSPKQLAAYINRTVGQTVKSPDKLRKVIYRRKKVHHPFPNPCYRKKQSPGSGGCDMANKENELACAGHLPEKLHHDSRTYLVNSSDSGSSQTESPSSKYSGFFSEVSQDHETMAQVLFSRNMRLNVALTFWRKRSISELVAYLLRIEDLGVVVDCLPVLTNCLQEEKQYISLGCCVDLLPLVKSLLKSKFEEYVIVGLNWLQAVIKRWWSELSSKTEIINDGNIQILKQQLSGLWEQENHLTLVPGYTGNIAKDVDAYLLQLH
Sequence of UniProt Q14687 (Q14687 whole entry, looked up): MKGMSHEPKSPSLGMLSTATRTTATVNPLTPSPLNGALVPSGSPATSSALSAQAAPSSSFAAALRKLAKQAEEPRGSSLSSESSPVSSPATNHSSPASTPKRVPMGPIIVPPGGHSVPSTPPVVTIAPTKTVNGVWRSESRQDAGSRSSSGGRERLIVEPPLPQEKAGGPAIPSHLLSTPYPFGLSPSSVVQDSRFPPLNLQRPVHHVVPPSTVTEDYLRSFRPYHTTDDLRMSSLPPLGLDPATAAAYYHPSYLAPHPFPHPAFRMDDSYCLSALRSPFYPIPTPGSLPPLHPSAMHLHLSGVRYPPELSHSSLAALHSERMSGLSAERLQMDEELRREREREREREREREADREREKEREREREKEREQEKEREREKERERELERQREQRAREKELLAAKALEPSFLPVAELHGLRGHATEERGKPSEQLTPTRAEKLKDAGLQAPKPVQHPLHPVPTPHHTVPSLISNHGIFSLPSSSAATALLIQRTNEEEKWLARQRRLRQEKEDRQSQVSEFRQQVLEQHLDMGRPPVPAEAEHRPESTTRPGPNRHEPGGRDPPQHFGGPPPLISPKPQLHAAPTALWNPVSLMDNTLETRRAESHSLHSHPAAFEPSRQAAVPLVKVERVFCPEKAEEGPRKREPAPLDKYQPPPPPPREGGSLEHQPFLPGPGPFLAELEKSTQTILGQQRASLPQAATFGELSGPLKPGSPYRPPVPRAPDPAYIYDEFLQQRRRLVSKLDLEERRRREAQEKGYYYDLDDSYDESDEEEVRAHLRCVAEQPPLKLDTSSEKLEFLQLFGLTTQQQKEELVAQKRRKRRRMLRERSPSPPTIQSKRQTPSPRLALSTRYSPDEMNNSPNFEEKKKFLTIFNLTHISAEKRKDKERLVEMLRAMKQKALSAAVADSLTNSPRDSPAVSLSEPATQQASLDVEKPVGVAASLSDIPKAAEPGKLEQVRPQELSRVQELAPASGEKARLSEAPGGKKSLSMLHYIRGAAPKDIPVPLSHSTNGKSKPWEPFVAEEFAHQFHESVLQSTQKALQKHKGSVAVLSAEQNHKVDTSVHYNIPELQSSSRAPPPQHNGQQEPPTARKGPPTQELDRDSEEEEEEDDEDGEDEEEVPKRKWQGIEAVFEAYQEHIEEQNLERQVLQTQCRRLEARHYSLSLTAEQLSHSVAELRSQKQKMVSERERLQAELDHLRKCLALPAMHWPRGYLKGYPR
Sequence of UniProt P09429 (P09429 whole entry, looked up): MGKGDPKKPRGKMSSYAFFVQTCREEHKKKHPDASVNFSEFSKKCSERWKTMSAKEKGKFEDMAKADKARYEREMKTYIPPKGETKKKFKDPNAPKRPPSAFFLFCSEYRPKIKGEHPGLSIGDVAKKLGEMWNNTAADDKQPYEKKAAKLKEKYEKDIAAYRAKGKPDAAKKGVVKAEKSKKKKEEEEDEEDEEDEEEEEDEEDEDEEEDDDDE
Sequence of UniProt Q01581 (Q01581 whole entry, looked up): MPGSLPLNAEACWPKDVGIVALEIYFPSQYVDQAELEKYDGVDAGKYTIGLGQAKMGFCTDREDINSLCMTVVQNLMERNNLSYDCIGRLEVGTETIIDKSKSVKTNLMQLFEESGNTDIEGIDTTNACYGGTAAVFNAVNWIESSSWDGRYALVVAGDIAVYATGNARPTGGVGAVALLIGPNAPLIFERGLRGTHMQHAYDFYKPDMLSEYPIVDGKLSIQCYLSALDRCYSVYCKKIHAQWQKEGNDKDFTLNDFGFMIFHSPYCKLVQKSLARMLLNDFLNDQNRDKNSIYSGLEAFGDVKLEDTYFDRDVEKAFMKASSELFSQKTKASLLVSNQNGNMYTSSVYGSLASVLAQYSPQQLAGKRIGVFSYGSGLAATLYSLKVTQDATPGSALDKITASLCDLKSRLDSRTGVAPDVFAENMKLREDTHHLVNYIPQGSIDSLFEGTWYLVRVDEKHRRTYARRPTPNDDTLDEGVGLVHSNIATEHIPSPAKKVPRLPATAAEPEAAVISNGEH
Sequence of UniProt Q14145 (Q14145 whole entry, looked up): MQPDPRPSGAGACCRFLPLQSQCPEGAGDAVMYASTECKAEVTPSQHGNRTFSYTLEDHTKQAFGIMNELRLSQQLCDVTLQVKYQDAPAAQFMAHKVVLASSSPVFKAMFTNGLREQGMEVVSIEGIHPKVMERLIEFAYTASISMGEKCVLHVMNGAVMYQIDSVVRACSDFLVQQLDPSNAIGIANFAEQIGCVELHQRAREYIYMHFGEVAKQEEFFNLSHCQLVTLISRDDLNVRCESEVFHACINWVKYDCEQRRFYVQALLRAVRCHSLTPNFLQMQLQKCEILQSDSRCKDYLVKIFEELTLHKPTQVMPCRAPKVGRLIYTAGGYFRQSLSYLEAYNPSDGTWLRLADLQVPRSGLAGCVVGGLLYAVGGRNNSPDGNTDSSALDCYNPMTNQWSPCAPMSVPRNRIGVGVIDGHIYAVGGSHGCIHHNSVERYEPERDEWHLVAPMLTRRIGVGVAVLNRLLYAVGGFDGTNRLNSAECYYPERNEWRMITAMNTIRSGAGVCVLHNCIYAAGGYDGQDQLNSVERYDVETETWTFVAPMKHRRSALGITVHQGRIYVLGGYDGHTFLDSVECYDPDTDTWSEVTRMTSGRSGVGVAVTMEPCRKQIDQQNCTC
Sequence of UniProt Q5T447 (Q5T447 whole entry, looked up): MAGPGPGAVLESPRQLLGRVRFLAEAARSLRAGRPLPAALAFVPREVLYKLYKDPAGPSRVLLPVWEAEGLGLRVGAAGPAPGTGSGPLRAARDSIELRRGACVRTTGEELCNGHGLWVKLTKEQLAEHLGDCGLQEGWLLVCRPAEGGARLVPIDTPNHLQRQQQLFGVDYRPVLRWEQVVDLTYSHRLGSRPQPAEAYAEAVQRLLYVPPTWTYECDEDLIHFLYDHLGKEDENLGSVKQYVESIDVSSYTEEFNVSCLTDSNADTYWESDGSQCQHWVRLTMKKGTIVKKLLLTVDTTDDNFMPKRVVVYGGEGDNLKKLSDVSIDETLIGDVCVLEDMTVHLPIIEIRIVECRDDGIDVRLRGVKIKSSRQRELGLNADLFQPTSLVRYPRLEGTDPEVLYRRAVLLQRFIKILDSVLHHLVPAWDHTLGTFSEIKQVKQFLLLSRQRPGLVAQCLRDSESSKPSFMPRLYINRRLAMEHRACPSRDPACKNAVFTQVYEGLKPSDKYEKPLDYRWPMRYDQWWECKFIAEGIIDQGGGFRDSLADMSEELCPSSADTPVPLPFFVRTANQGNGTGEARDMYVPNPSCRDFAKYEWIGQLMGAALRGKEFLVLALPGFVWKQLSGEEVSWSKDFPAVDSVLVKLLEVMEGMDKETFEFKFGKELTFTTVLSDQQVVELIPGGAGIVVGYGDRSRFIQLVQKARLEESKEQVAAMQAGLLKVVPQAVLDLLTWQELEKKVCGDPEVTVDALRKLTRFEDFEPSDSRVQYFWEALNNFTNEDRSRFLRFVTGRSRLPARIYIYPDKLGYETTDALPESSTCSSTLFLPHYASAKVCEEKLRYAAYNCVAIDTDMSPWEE
Sequence of UniProt Q49A26 (Q49A26 whole entry, looked up): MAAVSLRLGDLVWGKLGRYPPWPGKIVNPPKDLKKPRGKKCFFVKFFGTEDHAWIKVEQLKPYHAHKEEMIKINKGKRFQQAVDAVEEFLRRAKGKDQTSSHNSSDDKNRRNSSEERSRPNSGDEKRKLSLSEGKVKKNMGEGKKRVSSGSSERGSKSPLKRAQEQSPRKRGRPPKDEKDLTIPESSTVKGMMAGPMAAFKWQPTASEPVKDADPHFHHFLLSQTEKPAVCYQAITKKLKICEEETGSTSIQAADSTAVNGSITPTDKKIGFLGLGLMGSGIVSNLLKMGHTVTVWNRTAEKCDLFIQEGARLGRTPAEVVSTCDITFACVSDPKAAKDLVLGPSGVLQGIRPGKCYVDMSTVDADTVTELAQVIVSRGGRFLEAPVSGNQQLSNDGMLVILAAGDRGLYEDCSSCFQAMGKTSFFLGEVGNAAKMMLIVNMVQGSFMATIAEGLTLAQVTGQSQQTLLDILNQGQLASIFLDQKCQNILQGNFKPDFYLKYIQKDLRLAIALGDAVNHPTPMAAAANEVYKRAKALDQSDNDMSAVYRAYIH
Sequence of UniProt Q6DN03 (Q6DN03 whole entry, looked up): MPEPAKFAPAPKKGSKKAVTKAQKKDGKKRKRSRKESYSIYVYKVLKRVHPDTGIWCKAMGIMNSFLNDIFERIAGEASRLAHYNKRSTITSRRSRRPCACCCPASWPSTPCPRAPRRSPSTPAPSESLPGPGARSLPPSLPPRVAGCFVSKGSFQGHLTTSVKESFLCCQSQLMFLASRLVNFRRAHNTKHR
Sequence of UniProt P02724 (P02724 whole entry, looked up): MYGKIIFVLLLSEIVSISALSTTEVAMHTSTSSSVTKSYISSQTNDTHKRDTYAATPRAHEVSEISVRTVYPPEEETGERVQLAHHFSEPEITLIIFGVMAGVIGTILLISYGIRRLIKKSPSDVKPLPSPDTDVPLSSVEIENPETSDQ
Sequence of UniProt Q14103 (Q14103 whole entry, looked up): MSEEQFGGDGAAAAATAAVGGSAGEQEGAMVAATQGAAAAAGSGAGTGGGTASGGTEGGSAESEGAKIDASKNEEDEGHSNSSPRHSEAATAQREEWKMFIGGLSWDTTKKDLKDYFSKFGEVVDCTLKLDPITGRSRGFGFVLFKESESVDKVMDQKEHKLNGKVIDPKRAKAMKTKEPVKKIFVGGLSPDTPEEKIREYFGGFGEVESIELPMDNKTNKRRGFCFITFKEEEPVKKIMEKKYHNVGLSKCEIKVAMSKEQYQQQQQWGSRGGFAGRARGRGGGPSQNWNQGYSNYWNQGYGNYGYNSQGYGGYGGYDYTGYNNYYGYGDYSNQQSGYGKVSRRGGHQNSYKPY

Target	log2 fold change [1]	log2 fold change [2]	log2 fold change [3]	log2 fold change [4]	log2 fold change [5]
HDHD5 (UniProt Q9BXW7)	0.018	-0.249 (active)	0.043	-0.002	-0.059
HNRNPUL2 (UniProt Q1KMD3)	0.029	-0.017	0.022	-0.023	-0.032
HNRNPD isoform 3 (UniProt Q14103)	0.074	0.078	0.005	0.09	0
HAUS4 (UniProt Q9H6D7)	-0.022	-0.255 (active)	0.045	-0.017	-0.018
INTS10 (UniProt Q9NVR2)	0.027	-0.438 (active)	0.047	0.002	0.006
HAUS2 (UniProt Q9NVX0)	-0.052	-0.514 (active)	-0.037	0.039	-0.029
HDLBP, A0A024R4E5	0.009	-0.427 (active)	-0.013	0.004	0.009
HNRNPLL (UniProt Q8WVV9)	0.009	-0.653 (active)	0.035	0.004	0.034
HTT (UniProt P42858)	-0.029	-0.331 (active)	0.04	0	-0.042
KDM5C (UniProt P41229)	0.039	-0.282 (active)	0.015	0	0.003
HMGN5 (UniProt P82970)	-0.014	0.14	0.002	-0.005	0.002
INPP4A (UniProt Q96PE3)	0.016	-0.106	0.002	-0.013	0.006
GLYR1 (UniProt Q49A26)	-0.006	-0.033	-0.022	-0.007	-0.041
IRF2BPL (UniProt Q9H1B7)	-0.018	-0.324 (active)	0.02	0.006	-0.065
GNL3 (UniProt Q9BVP2)	0.017	-0.142	0.008	-0.041	0.018
GLUL (UniProt P15104)	0.008	0.13	0.006	-0.096	0.116
GOLGA1 (UniProt Q92805)	0.048	0.07	0.01	-0.076	-0.014
IRAK1 (UniProt P51617)	-0.073	-0.359 (active)	0.205	-0.014	0.232
KEAP1 (UniProt Q14145)	-0.019	-0.262 (active)	-0.008	-0.022	0.001
HMGCS1 (UniProt Q01581)	0.018	0.53 (active)	0.011	0.013	-0.002
HSPA14 (UniProt Q0VDF9)	-0.022	-0.226 (active)	0.035	-0.007	-0.009

Target	log2 fold change [1]	log2 fold change [2]	log2 fold change [3]	log2 fold change [4]	log2 fold change [5]
HEATR3 (UniProt Q7Z4Q2)	-0.03	-0.5 (active)	0.013	-0.017	-0.006
GTF3C3 (UniProt Q9Y5Q9)	-0.007	-0.291 (active)	0.018	0.011	-0.052
HMGB2 (UniProt P26583)	0.004	0.122	-0.052	0.047	0.003
GOLGA6B (UniProt A6NDN3)	0.019	0.117	-0.002	0.353 (active)	-0.084
INTS5 (UniProt Q6P9B9)	-0.045	-0.56 (active)	0.088	0.039	0.093
IARS (UniProt P41252)	0.014	-0.325 (active)	0.046	-0.008	0.031
HIST2H2BC (UniProt Q6DN03)	0.018	0.133	-0.098	-0.019	-0.062
GRB10 (UniProt Q13322)	-0.001	-0.402 (active)	0.065	0.008	0.007
IGF2BP3 (UniProt O00425)	-0.012	-0.305 (active)	0.025	0	0.006
KATNBL1 (UniProt Q9H079)	0.111	-0.176	-0.02	0.144	0.234
GNE isoform 2 (UniProt Q9Y223)	0.056	-0.443 (active)	0.023	0.012	0.017
HSD17B12 (UniProt Q53GQ0)	0.025	-0.009	-0.05	-0.078	0.041
HECTD3 (UniProt Q5T447)	-0.015	-0.253 (active)	0.109	-0.02	0.022
KDM1A (UniProt O60341)	0.01	-0.163	0.009	-0.009	0.01
GTF2H1 (UniProt P32780)	-0.019	-0.412 (active)	0	-0.024	0.035
GSE1 (UniProt Q14687)	0.029	-0.286 (active)	-0.006	-0.006	-0.017
GSTM4 (UniProt Q03013)	0.025	0.015	0.301 (active)	0.012	-0.03
IARS2 (UniProt Q9NSE4)	-0.002	0.079	-0.01	-0.021	0.01
INPPL1 (UniProt O15357)	0.025	-0.528 (active)	0.057	0.017	-0.015
GYPA (UniProt P02724)	-0.028	0.152	-0.097	-0.04	0.019
HMGB1 (UniProt P09429)	-0.024	0.083	0.017	0.098	-0.014
